Assay in all cases: DAPPL (digital affinity profiling via proximity ligation, sequencing); 10 mM Tris-HCl pH 7.5, 50 mM NaCl, 1 mM DTT, 4% glycerol, room temperature, 30 min; GST-TFs on glutathione beads, 16-mer random dsDNA library, 0.1% formaldehyde crosslink after washing; high values mean tight binding
Holding throughout (conditions): protein: recombinant; tags: N-terminal GST; dsDNA, one strand shown

Assay [1] addresses T1, GABPA (Homo sapiens, UniProt Q06546 1-454).
T1 sequence: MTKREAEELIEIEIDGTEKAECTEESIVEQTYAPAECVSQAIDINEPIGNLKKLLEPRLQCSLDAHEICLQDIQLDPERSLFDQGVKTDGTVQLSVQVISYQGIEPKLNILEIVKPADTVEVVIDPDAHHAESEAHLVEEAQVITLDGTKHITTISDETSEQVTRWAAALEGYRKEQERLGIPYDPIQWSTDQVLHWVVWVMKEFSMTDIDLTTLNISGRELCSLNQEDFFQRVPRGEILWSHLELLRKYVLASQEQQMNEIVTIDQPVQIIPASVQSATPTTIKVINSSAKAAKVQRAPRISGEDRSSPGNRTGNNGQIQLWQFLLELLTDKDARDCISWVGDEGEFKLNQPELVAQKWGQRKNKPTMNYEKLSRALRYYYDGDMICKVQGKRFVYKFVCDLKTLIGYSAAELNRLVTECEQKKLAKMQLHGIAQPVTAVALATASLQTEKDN
The method in brief: (§1)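 A tag-only sample was pooled with DNA-barcoded human transcription factors that had been expressed in yeast as GST fusions and captured on glutathione beads. The pools were incubated for 30 min at room temperature with 200 nmole of a random double-stranded 16-mer DNA library in Tris/NaCl/DTT/glycerol buffer, then washed, crosslinked with 0.1% formaldehyde, proximity-ligated (BsaI/T4 ligase, 1 h, 37 °C), PCR-amplified and sequenced on an Illumina NextSeq500. Binding signal is each hexamer's read frequency for a factor divided by its frequency for the tag-only sample.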

The target in assay [2] is ELF1 (Homo sapiens, UniProt P32519 1-619). In outline: as §1
Sequence of ELF1 (P32519 whole entry): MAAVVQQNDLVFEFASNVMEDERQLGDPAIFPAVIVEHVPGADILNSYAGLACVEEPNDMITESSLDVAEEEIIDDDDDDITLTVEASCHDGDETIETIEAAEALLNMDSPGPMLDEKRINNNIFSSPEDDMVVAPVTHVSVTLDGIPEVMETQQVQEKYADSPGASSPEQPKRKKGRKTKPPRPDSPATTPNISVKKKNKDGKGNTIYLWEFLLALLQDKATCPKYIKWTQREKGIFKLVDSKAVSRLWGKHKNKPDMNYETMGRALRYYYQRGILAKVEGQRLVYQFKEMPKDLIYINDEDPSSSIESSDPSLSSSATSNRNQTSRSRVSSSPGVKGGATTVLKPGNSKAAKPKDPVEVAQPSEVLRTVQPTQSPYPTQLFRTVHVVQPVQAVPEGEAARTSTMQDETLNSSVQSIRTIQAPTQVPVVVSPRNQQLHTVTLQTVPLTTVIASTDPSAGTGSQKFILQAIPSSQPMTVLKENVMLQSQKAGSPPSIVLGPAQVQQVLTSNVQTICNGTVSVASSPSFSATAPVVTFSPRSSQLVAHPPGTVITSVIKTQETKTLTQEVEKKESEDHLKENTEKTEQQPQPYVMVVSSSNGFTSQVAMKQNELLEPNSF
Assay [3] has as its target T2, EHF (Homo sapiens, UniProt Q9NZC4 1-300).
T2 sequence: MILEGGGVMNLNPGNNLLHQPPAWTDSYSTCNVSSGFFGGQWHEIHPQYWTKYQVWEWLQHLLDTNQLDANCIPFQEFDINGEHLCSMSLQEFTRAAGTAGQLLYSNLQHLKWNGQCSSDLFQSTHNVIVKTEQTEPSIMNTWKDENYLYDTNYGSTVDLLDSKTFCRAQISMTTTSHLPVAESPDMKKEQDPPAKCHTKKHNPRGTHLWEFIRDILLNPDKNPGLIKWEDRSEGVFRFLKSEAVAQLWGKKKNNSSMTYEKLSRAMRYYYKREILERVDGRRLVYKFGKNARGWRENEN
The method in brief:
as §1

The target of assay [4] is ETV5 (Homo sapiens, UniProt P41161 1-510). The method in brief:
as §1

Assay [5] addresses T3, ELF3 (Homo sapiens, UniProt P78545 1-371).
T3 sequence: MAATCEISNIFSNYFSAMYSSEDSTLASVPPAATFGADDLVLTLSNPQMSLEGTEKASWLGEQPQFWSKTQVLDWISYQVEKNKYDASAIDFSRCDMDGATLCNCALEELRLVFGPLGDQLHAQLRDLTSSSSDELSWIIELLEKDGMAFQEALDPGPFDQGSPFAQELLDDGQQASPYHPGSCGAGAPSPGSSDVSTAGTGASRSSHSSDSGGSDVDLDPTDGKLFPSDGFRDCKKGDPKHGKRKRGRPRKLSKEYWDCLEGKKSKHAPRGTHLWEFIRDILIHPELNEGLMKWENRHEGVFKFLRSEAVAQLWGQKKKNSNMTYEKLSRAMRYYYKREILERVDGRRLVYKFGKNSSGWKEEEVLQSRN
The method in brief:
as §1

Assay [6] deals with ETV1 (Homo sapiens, UniProt P50549 1-477). The method in brief: as §1
Sequence of ETV1 (P50549 whole entry): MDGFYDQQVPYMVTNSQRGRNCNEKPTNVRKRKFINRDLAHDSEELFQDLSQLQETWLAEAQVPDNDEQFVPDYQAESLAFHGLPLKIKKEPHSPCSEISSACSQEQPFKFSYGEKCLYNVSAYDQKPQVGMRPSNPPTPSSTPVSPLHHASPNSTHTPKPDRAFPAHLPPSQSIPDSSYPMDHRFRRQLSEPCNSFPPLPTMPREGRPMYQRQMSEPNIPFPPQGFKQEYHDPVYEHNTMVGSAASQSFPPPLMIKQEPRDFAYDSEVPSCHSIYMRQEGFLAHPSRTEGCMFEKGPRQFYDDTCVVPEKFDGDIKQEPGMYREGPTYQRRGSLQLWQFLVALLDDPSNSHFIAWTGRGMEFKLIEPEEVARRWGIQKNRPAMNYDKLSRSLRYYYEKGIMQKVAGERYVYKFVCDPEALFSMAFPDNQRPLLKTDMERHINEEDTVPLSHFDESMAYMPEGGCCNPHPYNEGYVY
For assay [7], the target named is T4, ERF (Homo sapiens, UniProt P50548 1-548).
T4 sequence: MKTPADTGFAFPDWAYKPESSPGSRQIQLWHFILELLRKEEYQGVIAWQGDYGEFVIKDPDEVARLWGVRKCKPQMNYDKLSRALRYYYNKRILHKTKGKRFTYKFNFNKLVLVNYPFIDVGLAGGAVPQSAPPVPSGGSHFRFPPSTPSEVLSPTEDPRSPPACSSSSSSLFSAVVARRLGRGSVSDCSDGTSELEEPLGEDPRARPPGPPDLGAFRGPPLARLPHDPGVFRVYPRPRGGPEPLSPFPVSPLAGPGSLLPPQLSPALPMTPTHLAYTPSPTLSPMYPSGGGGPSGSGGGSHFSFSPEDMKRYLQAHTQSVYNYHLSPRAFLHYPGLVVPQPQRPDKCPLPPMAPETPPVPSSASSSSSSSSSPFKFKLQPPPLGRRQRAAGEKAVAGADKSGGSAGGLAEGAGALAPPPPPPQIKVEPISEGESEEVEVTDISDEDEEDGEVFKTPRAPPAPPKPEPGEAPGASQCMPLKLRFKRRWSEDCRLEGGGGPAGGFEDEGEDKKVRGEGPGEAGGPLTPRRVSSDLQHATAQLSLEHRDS
The method in brief:
as §1

Assay [8] addresses ETV6 (Homo sapiens, UniProt P41212 1-452). In outline:
as §1

The target in assay [9] is T5, ELK1 (Homo sapiens, UniProt P19419 1-428).
T5 sequence: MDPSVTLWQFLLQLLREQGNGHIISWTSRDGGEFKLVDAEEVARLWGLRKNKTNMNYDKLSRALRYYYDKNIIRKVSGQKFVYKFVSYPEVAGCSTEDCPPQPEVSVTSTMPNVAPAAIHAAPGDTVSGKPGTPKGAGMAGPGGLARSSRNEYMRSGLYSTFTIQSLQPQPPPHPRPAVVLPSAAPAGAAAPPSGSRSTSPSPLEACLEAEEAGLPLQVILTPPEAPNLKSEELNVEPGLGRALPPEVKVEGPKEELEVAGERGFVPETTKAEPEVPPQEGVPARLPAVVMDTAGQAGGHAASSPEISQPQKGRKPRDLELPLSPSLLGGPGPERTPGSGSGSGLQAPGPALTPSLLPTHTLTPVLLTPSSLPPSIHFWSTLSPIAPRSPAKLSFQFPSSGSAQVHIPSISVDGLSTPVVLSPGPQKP
In outline:
as §1

Assay [10] concerns the target T6, ELK3 (Homo sapiens, UniProt P41970 1-407).
T6 sequence: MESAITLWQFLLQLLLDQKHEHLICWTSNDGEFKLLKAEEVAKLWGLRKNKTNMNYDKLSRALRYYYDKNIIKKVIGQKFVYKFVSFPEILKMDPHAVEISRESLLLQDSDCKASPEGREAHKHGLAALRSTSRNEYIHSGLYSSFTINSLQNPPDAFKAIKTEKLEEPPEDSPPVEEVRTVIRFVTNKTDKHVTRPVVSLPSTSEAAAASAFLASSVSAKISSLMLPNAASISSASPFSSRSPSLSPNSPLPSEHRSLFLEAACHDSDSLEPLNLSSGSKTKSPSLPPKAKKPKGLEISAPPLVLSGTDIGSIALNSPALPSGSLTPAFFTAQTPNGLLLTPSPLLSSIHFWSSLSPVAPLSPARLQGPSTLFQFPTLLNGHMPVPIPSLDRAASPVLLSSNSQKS
In outline: as §1

Assay [11] concerns the target T7, SPIC (Homo sapiens, UniProt Q8N5J4 1-248).
T7 sequence: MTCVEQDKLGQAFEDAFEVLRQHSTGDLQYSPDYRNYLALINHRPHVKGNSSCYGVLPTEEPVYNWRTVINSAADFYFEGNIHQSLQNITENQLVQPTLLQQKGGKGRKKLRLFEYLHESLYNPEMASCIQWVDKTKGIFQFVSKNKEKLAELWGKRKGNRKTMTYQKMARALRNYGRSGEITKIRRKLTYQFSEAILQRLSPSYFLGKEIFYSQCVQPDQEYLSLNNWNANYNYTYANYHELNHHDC
The method in brief:
as §1

Assay [12] has as its target T8, ELK4 (Homo sapiens, UniProt P28324-2 1-405).
T8 sequence: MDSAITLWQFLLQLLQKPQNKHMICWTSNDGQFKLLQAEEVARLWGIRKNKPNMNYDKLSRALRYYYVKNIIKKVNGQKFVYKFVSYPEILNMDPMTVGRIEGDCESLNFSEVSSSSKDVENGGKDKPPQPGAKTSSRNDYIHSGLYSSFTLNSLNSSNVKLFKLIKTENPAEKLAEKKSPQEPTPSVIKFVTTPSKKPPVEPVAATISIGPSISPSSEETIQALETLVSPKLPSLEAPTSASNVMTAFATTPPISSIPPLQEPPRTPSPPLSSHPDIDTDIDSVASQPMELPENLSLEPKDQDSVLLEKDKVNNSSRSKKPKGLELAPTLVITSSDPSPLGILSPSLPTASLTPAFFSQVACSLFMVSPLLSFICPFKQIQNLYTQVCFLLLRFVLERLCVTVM
The method in brief:
as §1

The target in assay [13] is T9, ETS2 (Homo sapiens, UniProt P15036 1-469).
T9 sequence: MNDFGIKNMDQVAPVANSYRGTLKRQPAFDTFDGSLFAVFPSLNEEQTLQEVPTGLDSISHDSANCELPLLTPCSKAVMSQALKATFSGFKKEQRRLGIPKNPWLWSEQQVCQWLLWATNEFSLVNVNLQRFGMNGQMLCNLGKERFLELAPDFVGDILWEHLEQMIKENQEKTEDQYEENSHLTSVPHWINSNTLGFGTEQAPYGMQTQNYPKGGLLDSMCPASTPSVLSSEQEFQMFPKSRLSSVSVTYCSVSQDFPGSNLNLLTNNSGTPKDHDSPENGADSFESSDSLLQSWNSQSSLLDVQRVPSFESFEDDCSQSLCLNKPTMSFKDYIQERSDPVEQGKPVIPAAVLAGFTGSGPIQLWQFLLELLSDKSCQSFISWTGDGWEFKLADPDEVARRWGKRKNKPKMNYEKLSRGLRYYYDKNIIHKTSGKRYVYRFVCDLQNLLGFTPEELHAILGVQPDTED
The method in brief:
as §1

The target in assay [14] is T10, SPDEF (Homo sapiens, UniProt O95238 1-335).
T10 sequence: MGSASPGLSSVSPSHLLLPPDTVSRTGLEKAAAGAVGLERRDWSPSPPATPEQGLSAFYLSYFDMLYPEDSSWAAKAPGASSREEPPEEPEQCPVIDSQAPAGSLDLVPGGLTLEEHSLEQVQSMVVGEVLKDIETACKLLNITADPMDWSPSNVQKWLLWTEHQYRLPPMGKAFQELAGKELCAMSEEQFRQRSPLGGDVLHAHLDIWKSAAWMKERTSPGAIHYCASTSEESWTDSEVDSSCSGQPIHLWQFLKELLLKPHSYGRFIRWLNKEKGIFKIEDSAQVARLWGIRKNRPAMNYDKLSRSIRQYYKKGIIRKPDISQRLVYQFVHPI
The method in brief: as §1

For assay [15], the target named is T11, ETV7 (Homo sapiens, UniProt Q9Y603 1-341).
T11 sequence: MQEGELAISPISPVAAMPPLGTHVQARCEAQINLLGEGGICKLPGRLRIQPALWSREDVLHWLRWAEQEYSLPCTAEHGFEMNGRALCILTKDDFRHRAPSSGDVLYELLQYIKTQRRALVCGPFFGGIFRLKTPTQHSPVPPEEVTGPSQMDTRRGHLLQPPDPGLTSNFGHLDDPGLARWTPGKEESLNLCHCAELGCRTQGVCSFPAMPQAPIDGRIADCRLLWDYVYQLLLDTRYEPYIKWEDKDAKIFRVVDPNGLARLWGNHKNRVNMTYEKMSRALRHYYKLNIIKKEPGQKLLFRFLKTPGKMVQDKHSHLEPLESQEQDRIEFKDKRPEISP
The method in brief: as §1

Sequence of ETV5 (P41161 whole entry): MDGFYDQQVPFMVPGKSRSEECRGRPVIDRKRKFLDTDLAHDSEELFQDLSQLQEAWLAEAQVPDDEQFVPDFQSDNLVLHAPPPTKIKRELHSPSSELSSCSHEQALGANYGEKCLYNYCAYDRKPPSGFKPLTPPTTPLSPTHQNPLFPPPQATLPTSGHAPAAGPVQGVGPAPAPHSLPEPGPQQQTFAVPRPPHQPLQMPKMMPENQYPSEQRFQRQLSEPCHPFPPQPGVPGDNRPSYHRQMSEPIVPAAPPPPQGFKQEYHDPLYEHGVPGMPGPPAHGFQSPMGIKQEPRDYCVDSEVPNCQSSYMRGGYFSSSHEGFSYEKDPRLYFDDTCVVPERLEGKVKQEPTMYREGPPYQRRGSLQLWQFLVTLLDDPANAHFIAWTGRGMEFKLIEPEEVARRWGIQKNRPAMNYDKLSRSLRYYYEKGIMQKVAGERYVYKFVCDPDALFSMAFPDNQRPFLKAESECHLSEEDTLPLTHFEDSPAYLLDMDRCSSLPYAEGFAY
Sequence of ETV6 (P41212 whole entry): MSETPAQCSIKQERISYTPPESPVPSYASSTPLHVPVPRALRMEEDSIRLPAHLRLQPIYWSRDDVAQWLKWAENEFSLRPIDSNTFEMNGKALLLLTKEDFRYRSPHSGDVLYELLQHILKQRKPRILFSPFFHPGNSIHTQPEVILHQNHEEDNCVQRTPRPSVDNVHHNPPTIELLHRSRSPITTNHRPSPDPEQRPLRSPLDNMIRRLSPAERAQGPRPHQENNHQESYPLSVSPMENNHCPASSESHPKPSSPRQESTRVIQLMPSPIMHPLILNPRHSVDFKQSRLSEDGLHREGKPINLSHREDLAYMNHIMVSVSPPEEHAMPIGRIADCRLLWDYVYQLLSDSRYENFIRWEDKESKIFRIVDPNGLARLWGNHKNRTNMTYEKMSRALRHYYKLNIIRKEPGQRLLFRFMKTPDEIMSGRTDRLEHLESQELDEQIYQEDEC

Turning to CATAGC, the binding signal in assay [1] was 1.02 fold enrichment (6-mer frequency, TF over GST control); in [2], 1.02 fold enrichment (6-mer frequency, TF over GST control); in [3] it was 1.01 fold enrichment (6-mer frequency, TF over GST control); in assay [4], 1.01 fold enrichment (6-mer frequency, TF over GST control); in assay [5], 1.1 fold enrichment (6-mer frequency, TF over GST control); in assay [6], 1.02 fold enrichment (6-mer frequency, TF over GST control). For the same sequence, the binding signal in [7] was 1.07 fold enrichment (6-mer frequency, TF over GST control); in assay [8], 1.02 fold enrichment (6-mer frequency, TF over GST control).
With ATAGGG, the binding signal was 1.01 fold enrichment (6-mer frequency, TF over GST control) in assay [9]; 1.03 fold enrichment (6-mer frequency, TF over GST control) in assay [1]; 1.01 fold enrichment (6-mer frequency, TF over GST control) in assay [3]; 1.06 fold enrichment (6-mer frequency, TF over GST control) in [10]; 1.03 fold enrichment (6-mer frequency, TF over GST control) in assay [4]; 1.08 fold enrichment (6-mer frequency, TF over GST control) in [11]. For the same sequence, the binding signal in [12] was 1.06 fold enrichment (6-mer frequency, TF over GST control); in assay [7] it was 1.14 fold enrichment (6-mer frequency, TF over GST control); in assay [13] it was 1.01 fold enrichment (6-mer frequency, TF over GST control); in assay [14] it was 1.01 fold enrichment (6-mer frequency, TF over GST control); in assay [15], 1.09 fold enrichment (6-mer frequency, TF over GST control).

These data come from paper PMC7862700, “An all-to-all approach to the identification of sequence-specific readers for epigenetic DNA modifications on cytosine”.
